Among all 39,000 compounds or so, about 500 (1.3%) were called active. The entries come from a sample that favours actives as a whole.
tested on: S. aureus RN4220; experiment: growth inhibition call (relative growth <= 0.2); settings: 50 µM

Row | Structure (SMILES) | growth inhibition call
1 | C[C@@H]1CN([C@H](C)CO)S(=O)(=O)c2ccc(C#Cc3ccc(F)cc3)cc2O[C@@H]1CN(C)C(=O)CN(C)C | inactive
2 | O=C1O[C@H](c2ccccc2)[C@H](c2ccccc2)N2[C@H]1[C@@H](C(=O)O)[C@]1(C(=O)Nc3ccc(C#CC4=CCCCC4)cc31)[C@H]2c1ccc(O)cc1 | active
3 | CN(C)CCC=C1c2ccccc2CCc2ccccc21.Cl | inactive
4 | O=C(NC1CCCCCCC1)c1ccccc1-c1ccccc1 | inactive
5 | CCCN(C)C[C@@H]1OCCCC[C@@H](C)Oc2ccc(NC(=O)Nc3ccc(F)cc3)cc2C(=O)N([C@H](C)CO)C[C@H]1C | inactive
6 | C[C@@H]1CN([C@H](C)CO)C(=O)c2cc(NC(=O)Nc3ccc(C(F)(F)F)cc3)ccc2O[C@@H](C)CCCCO[C@@H]1CN(C)S(=O)(=O)c1cn(C)cn1 | inactive
7 | Nc1nc(/C(=C/CC(=O)O)C(=O)N[C@@H]2C(=O)N3C(C(=O)O)=CCS[C@H]23)cs1 | inactive
8 | CCOc1nc2cccc(C(=O)OC(C)OC(=O)OC3CCCCC3)c2n1Cc1ccc(-c2ccccc2-c2nnn[nH]2)cc1 (stereo not given) | inactive
9 | CC=C(C(=CC)c1ccc(O)cc1)c1ccc(O)cc1 | active
10 | O=C(C[C@@H]1CC[C@@H]2[C@H](COC[C@@H](O)CN2C(=O)Nc2cc(Cl)cc(Cl)c2)O1)N1CCOCC1 | active
11 | C[C@@H]1CCCCO[C@@H](CN(C)CC2CCCCC2)[C@H](C)CN([C@@H](C)CO)C(=O)c2cc(NS(=O)(=O)c3cccs3)ccc2O1 | inactive
12 | COc1ccc(NC(=O)N2CCCCN3[C@H](CN(C)C(C)=O)[C@H](c4ccc(C#Cc5ccccc5)cc4)[C@@H]3C2)cc1 | inactive
13 | CCC[C@@H]1C[C@@H](C(=O)N[C@@H]([C@H]2O[C@H](SC)[C@H](O)[C@@H](O)[C@H]2O)[C@@H](C)O)N(C)C1 | active
14 | C[C@H](CO)N1C[C@H](C)[C@@H](CN(C)S(C)(=O)=O)Oc2c(NC(=O)Nc3ccc(C(F)(F)F)cc3)cccc2C1=O | inactive
15 | CC(=O)[C@]1(O)Cc2c(O)c3c(c(O)c2[C@@H](O[C@@H]2C[C@@H](N)[C@H](O)[C@@H](C)O2)C1)C(=O)c1c(O)cccc1C3=O | active
16 | O=C(/C=C/c1ccc(CNc2ccc([C@H]3O[C@@H](CSc4ccncc4)C[C@H](c4ccccc4)O3)cc2)cc1)NO | inactive
17 | Cc1c2oc3c(C)ccc(C(=O)N[C@@H]4C(=O)N[C@H](C(C)C)C(=O)N5CCC[C@H]5C(=O)N(C)CC(=O)N(C)[C@@H](C(C)C)C(=O)O[C@@H]4C)c3nc-2c(C(=O)N[C@@H]2C(=O)N[C@H](C(C)C)C(=O)N3CCC[C@H]3C(=O)N(C)CC(=O)N(C)[C@@H](C(C)C)C(=O)O[C@@H]2C)c(N)c1=O | inactive
18 | C[C@H](CO)N1C[C@H](C)[C@@H](CN(C)Cc2ccc(Cl)c(Cl)c2)Oc2ccc(NC(=O)Nc3cccc4ccccc34)cc2C1=O | inactive
19 | COc1ccc2cc(-c3cc(-c4cc(Cl)cc(Cl)c4)nn3[C@@H](C)c3ccc(C(=O)NCCC(=O)O)cc3)ccc2c1 | inactive
20 | C[C@@H]1CN([C@@H](C)CO)C(=O)c2cc(NS(C)(=O)=O)ccc2O[C@@H]1CN(C)C(=O)NC1CCCCC1 | inactive
21 | Clc1ccc(COC(Cn2ccnc2)c2ccc(Cl)cc2Cl)cc1.O=[N+]([O-])O (stereo not given) | inactive
22 | Cc1cc(C(=O)Nc2cccc3c2O[C@@H](CN(C)C(=O)NC(C)C)[C@H](C)CN([C@@H](C)CO)C3=O)n(C)n1 | inactive
23 | CC1(C)SC2C(NC(=O)COc3ccccc3)C(=O)N2C1C(=O)[O-].[K+] (stereo not given) | active
24 | NC(=O)N/N=C/c1ccc([N+](=O)[O-])o1 | active
25 | Cc1noc(C)c1NC(=O)N(C)C[C@H]1Oc2ccc(NS(=O)(=O)c3c(C)noc3C)cc2CC(=O)N([C@H](C)CO)C[C@H]1C | inactive
26 | C[C@@H]1CCCCO[C@H](CN(C)C(=O)NC2CCCCC2)[C@@H](C)CN([C@@H](C)CO)C(=O)c2cc(NC(=O)CCC(F)(F)F)ccc2O1 | inactive
27 | Cc1cc(C(=O)Nc2cccc3c2O[C@H](CN(C)C(=O)NC(C)C)[C@@H](C)CN([C@H](C)CO)C3=O)n(C)n1 | inactive
28 | CCO[C@@H]1OC(C(=O)N2CCOCC2)=C[C@H](C2CC2)[C@H]1CCCOC(=O)NCCCCCC(=O)NO | inactive

Row | Structure (SMILES) | growth inhibition call
29 | COc1ccc(NC(=O)Nc2ccc3c(c2)C(=O)N([C@@H](C)CO)C[C@@H](C)[C@H](CN(C)Cc2ccc(C(=O)O)cc2)OCCCC[C@H](C)O3)cc1 | inactive
30 | Cc1noc(C)c1NC(=O)N(C)C[C@@H]1OCCCC[C@@H](C)Oc2ccc(NC(=O)c3ccccc3)cc2C(=O)N([C@H](C)CO)C[C@@H]1C | inactive
31 | COc1cccc(S(=O)(=O)Nc2ccc3c(c2)[C@@H]2C[C@@H](CC(=O)NC4CCCCC4)O[C@@H](CO)[C@@H]2O3)c1 | inactive
32 | C[C@@H]1CN([C@H](C)CO)C(=O)c2cc(NC(=O)Nc3ccc4c(c3)OCO4)ccc2O[C@@H](C)CCCCO[C@H]1CN(C)Cc1ccc(C(=O)O)cc1 | inactive
33 | O=C(C[C@H]1CC[C@H]2[C@@H](COC[C@@H](O)CN2C(=O)Nc2ccc(Cl)c(Cl)c2)O1)NCc1ccncc1 | inactive
34 | C[C@H](CO)N1C[C@H](C)[C@H](CN(C)S(=O)(=O)c2ccc(Cl)cc2)Oc2ccc(N(C)C)cc2CC1=O | inactive
35 | Oc1ccccc1CNc1ccc(C2CCCCC2)cc1 | inactive
36 | COCC#Cc1ccc([C@H]2[C@H](CO)N3C(=O)CN(C(=O)C4CCOCC4)C[C@@H]23)cc1 | inactive
37 | NCc1nc(CCc2ccccc2)cs1 | inactive
38 | C[C@H]1CN([C@@H](C)CO)C(=O)c2cc(NS(C)(=O)=O)ccc2O[C@H]1CN(C)S(=O)(=O)c1ccccc1 | inactive
39 | Cc1ccccc1[C@@H](c1ncccc1C)N(C)C(=O)C1CCN(CCOc2ccc(Cl)cc2Cl)CC1 | active
40 | CN(c1ncccc1CNc1nc(Nc2ccc3c(c2)CC(=O)N3)ncc1C(F)(F)F)S(C)(=O)=O | inactive
41 | NC[C@@H]1CCCO1 | inactive
42 | C[C@@H]1CN([C@H](C)CO)C(=O)c2cccc(NC(=O)C3CCCCC3)c2O[C@H]1CN(C)C(=O)Nc1ccc(C(F)(F)F)cc1 | inactive
43 | NC(Cc1c[nH]c2ccccc12)C(=O)O (stereo not given) | inactive
44 | CCCN(C)C[C@H]1OCCCC[C@H](C)Oc2ccc(NC(=O)CCC(F)(F)F)cc2C(=O)N([C@H](C)CO)C[C@@H]1C | inactive
45 | Cc1cc(NN)nc(SCC(=O)NN)n1 | inactive
46 | C[C@@H]1CCCCO[C@@H](CN(C)Cc2ccc(C(=O)O)cc2)[C@@H](C)CN([C@H](C)CO)C(=O)c2cc(NS(=O)(=O)c3ccc(Cl)cc3)ccc2O1 | inactive
47 | CC1(C)S[C@@H]2[C@H](NC(=O)[C@H](NC(=O)N3CCNC3=O)c3ccccc3)C(=O)N2[C@H]1C(=O)O | inactive
48 | Cc1noc(C)c1S(=O)(=O)Nc1ccc2c(c1)CC(=O)N([C@@H](C)CO)C[C@H](C)[C@H](CN(C)Cc1ccc(C(=O)O)cc1)O2 | inactive
49 | CC[C@@H](C)SSc1ncc[nH]1 | active
50 | O=C(C[C@@H]1CC[C@H]2[C@@H](COC[C@H](O)CN2S(=O)(=O)c2ccccc2)O1)N1CCOCC1 | inactive
51 | CSCC[C@H](NC(=O)[C@H](Cc1c[nH]c2ccccc12)NC(=O)CNC(=O)[C@@H](NC(=O)[C@H](Cc1ccc(OS(=O)(=O)O)cc1)NC(=O)[C@H](CC(=O)O)NC(=O)[C@H](CCC(N)=O)NC(=O)[C@@H]1CCC(=O)N1)[C@@H](C)O)C(=O)N[C@@H](CC(=O)O)C(=O)N[C@@H](Cc1ccccc1)C(N)=O | inactive
52 | C[C@H](CO)N1C[C@H](C)[C@H](CN(C)C)OCCCC[C@H](C)Oc2ccc(NS(=O)(=O)c3cn(C)cn3)cc2C1=O | inactive
53 | COC(=O)C1=CC(CCCO)=C[C@@H](c2ccc(CN3CCCC3)cc2)N(Cc2sc3ccccc3c2Cl)C=C1C(=O)OC | inactive
54 | COc1ccc(NC(=O)N(C)C[C@H]2Oc3c(NC(=O)Nc4cccc5ccccc45)cccc3C(=O)N([C@@H](C)CO)C[C@@H]2C)cc1 | inactive
55 | CC1c2cccc(O)c2C(=O)C2=C(O)C3(O)C(=O)C(C(N)=O)=C(O)C(N(C)C)C3C(O)C21.Cl (stereo not given) | inactive

Source: the antibiotic and cytotoxicity screens of Wong et al. (2023)
